Assay results reported in the supplement of paper PMC11732987, “Enantioselective OTUD7B fragment discovery through chemoproteomics screening and high-throughput optimisation” (Communications Chemistry, 2025).

Legend:
Assay in all cases: log2 ratio of Biotin-Ahx-Ub-VS probe labelling (fragment/DMSO); higher = less target engagement (more negative = stronger competition), active = hit call of the paper (q ≤ 0.05, log2 ratio ≤ -1)
Conditions in all cases: compound concentration: 200 uM; treatment time: 3 h
USP19 = molecular target: T1, USP19 (UniProt O94966)
T1 sequence (whole entry): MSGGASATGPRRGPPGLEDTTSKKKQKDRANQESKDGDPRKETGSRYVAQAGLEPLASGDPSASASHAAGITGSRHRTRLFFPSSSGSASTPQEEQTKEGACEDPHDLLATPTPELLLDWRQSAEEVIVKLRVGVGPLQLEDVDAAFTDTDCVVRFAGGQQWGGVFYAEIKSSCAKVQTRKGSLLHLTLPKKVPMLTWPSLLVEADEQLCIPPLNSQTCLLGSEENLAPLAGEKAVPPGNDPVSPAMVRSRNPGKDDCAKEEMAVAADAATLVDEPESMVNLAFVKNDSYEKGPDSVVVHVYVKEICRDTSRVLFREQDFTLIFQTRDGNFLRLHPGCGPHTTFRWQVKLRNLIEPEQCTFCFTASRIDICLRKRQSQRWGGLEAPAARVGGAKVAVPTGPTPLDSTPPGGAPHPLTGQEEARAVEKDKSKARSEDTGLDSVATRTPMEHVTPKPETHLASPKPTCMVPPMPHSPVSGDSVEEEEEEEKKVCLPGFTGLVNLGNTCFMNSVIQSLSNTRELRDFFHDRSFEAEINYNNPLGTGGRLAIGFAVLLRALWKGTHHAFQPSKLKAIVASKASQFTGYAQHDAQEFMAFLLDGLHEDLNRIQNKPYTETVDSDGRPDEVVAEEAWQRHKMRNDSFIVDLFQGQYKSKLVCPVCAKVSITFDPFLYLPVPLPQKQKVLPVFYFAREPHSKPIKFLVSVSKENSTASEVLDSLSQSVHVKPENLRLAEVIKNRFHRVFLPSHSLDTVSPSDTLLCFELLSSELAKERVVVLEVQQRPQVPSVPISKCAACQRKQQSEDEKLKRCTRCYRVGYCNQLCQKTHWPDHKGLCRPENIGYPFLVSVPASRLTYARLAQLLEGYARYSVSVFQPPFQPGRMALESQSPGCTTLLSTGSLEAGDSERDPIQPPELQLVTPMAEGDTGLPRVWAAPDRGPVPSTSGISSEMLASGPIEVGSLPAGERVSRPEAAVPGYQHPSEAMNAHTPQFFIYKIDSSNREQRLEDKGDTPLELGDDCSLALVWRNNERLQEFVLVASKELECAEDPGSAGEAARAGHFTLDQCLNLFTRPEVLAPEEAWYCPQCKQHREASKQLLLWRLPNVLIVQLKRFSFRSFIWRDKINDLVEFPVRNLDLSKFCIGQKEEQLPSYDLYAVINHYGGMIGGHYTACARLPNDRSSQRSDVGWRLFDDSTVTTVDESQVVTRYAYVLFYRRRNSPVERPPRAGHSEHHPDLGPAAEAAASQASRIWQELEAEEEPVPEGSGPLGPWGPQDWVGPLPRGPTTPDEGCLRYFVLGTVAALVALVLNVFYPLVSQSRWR
In short: (§1)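 Labelled DUBs were enriched with NeutrAvidin, digested with LysC and trypsin, and run by diaPASEF LC-MS/MS. The labelling used Biotin-Ahx-Ub-VS at 0.5 µM final for 1 h on HEK293T lysate (495 µg per sample) previously treated in triplicate with fragment at 200 µM or vehicle for 3 h. Values are average log2 fragment/vehicle ratios by unpaired t-test on global-median-normalised Spectronaut quantities of proteins with ≥2 unique peptides.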

USP22 = molecular target: T2, USP22 (UniProt Q9UPT9)
T2 sequence (whole entry): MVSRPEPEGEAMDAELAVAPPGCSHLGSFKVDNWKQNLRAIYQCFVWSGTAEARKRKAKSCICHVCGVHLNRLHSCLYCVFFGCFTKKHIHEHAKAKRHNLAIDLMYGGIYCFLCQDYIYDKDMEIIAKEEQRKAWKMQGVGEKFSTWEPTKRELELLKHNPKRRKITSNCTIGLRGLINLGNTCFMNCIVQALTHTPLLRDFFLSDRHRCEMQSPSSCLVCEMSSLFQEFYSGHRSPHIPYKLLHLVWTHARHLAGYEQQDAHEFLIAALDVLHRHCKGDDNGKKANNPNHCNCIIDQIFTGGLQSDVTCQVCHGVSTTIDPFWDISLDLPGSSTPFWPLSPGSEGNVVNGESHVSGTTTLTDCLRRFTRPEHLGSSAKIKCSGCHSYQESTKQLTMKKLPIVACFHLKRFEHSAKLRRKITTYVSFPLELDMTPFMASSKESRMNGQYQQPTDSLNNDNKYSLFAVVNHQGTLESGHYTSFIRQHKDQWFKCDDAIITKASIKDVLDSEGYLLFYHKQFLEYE
In short: as §1

USP24 = USP24 (UniProt Q9UPU5)
In short: as §1

USP25 = molecular target: T3, USP25 (UniProt Q9UHP3)
T3 sequence (whole entry): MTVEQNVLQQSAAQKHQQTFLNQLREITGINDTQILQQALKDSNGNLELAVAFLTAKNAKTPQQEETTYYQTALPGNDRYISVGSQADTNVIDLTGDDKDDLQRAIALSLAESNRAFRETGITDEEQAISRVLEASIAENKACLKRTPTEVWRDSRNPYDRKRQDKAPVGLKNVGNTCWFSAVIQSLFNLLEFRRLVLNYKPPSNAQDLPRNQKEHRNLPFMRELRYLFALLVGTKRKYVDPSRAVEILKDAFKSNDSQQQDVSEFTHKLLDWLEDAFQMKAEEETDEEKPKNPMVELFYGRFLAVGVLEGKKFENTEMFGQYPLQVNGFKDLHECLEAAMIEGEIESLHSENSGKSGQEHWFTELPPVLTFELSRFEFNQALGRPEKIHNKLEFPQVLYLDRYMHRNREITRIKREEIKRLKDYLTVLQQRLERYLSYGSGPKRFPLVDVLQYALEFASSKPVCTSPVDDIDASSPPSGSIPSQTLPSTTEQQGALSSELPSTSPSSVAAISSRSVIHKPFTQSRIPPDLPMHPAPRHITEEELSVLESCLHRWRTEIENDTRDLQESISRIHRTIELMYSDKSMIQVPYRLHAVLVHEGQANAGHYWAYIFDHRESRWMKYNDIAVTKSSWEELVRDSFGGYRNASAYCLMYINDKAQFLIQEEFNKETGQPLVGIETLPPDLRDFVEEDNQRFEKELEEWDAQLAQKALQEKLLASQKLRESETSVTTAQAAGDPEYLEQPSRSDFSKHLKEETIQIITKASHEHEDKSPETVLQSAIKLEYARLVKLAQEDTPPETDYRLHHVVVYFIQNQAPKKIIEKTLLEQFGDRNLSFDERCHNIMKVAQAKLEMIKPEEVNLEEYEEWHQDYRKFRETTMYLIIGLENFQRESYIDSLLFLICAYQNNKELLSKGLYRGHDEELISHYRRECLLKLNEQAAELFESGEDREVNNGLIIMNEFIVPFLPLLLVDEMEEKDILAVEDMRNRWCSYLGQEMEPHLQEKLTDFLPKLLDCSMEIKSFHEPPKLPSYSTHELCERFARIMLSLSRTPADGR
In short: as §1

USP28 = molecular target: T4, USP28 (UniProt Q96RU2)
T4 sequence (whole entry): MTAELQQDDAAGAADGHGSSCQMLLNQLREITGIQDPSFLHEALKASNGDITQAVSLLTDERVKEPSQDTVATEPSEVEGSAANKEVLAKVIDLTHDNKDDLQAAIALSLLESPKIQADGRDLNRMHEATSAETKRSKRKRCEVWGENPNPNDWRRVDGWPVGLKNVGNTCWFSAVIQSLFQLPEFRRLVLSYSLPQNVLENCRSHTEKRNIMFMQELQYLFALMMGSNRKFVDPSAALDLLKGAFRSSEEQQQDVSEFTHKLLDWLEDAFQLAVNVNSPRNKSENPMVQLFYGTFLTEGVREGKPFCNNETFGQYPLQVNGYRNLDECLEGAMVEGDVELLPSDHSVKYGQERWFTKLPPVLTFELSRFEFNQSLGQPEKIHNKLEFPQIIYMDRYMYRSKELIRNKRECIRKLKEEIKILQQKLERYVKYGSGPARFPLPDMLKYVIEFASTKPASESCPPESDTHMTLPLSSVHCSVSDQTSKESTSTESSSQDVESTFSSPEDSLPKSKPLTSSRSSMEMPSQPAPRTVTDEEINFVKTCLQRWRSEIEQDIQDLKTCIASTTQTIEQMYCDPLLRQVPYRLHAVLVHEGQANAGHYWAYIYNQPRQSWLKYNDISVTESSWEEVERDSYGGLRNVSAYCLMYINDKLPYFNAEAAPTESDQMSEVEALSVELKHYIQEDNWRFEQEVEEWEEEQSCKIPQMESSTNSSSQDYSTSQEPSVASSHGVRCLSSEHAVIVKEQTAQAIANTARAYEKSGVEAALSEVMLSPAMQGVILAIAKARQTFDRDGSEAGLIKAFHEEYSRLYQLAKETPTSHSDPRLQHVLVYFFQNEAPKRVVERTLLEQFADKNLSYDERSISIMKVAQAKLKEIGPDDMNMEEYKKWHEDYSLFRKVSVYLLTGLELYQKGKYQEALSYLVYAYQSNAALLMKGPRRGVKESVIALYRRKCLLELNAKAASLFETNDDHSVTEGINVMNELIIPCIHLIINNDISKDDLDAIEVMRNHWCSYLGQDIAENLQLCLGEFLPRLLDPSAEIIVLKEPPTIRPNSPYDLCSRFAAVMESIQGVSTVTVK
In short: as §1

Measured: log2 ratio of Biotin-Ahx-Ub-VS probe labelling

USP24, sequence (Q9UPU5 whole entry): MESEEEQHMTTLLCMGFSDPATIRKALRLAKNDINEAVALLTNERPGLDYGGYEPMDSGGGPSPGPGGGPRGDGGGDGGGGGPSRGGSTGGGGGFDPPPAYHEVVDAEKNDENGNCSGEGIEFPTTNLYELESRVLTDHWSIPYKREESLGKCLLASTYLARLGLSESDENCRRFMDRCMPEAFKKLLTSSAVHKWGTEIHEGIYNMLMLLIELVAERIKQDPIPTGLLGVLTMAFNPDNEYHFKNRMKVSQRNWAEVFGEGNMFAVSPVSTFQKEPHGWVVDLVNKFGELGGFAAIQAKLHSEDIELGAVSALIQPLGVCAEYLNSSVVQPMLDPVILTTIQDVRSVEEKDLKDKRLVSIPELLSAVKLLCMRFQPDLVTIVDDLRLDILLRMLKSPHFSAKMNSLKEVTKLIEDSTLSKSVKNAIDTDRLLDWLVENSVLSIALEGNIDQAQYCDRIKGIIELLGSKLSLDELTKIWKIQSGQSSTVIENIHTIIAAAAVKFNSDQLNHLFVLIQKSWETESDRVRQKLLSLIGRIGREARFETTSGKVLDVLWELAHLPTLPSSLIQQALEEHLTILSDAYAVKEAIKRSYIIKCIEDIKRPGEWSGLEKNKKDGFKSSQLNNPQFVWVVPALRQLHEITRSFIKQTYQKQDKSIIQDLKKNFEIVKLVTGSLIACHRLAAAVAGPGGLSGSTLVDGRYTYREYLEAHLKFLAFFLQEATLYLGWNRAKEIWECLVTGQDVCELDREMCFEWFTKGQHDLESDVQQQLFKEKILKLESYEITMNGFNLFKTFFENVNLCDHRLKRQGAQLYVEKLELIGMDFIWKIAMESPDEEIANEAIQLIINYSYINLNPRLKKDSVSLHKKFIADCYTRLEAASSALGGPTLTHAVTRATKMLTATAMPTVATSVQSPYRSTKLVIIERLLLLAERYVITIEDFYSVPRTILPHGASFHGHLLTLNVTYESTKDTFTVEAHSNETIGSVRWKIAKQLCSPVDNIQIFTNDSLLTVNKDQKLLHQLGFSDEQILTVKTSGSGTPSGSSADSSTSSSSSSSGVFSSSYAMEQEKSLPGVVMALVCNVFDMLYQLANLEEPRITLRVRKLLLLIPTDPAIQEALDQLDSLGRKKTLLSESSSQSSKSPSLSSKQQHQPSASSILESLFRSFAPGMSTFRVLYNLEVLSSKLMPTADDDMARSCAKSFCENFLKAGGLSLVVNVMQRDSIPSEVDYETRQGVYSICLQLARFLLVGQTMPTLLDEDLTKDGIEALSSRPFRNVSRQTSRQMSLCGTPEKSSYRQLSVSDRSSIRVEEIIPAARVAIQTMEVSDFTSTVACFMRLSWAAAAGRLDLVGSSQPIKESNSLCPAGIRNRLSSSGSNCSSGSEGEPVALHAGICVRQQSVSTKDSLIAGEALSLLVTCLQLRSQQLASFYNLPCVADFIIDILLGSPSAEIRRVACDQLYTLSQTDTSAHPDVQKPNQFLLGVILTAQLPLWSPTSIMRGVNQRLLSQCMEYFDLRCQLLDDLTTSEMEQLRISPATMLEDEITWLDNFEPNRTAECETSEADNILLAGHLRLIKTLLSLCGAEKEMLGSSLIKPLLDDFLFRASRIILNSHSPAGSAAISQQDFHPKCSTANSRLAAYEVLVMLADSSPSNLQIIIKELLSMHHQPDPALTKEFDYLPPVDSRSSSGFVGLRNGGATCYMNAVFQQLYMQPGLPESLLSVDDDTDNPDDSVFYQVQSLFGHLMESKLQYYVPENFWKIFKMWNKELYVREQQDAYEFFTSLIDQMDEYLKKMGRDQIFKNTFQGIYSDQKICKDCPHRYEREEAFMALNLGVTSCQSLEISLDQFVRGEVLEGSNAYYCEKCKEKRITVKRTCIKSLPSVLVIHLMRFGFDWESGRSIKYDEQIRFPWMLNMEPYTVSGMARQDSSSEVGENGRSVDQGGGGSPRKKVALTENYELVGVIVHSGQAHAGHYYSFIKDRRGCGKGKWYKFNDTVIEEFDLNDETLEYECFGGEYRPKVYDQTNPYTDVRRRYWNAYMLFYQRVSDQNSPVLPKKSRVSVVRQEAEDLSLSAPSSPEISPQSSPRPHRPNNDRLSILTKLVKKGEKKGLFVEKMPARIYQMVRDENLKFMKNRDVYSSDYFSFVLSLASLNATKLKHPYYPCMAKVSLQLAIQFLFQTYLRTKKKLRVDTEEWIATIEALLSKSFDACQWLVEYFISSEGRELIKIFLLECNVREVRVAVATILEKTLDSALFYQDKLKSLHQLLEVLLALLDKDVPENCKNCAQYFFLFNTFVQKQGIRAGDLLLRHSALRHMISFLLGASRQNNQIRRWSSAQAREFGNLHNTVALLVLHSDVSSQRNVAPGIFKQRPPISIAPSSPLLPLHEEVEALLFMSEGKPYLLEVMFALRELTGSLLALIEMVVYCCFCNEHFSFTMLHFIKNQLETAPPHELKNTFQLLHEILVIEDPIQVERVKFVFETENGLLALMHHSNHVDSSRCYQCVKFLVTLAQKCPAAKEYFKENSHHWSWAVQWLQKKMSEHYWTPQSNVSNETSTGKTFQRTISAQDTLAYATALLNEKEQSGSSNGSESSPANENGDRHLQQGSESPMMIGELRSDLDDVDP

CC(NC(=O)CCl)c1cnn(C2CC2)c1 (stereo not given)
inactive: USP19 -0.305 | USP22 -0.22 | USP24 -0.409 | USP25 -0.784 | USP28 -0.621
